Inconclusive results are not listed. Calls of active or inactive are those of the source. Unless noted, no stated cut-off is given here; in the data, active means response above about 15%; inactive means the rest.

Assay [1] is described as follows: yeast TOR pathway RPL19A-GFP modulators, primary screen, cell-based, S. cerevisiae, multiplex flow cytometry (AID 1862; in the data active means percent of DMSO control GFP below about 86%;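 further: lower values mimic rapamycin by blocking the RPL19A rise seen in DMSO cells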). The settings on record: S. cerevisiae RPL19A-GFP strain, flow cytometry fluorescence, 3 h; at 10 µM; stronger effect = lower value. (In general: Flow cytometry measures light scatter and fluorescence of single cells or particles in a stream.)
Assay [2] in a line: modulators of MEP2-GFP levels in yeast, primary screen, S. cerevisiae, multiplex flow cytometry (AID 1867;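 active means GFP response, as percent of the DMSO control, above the screen-wide mean plus 3 SD, about 139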;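 further: median GFP channel fluorescence of barcode-gated MEP2-GFP cells measured by flow cytometry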). The settings on record: S. cerevisiae MEP2-GFP strain, 3 h, at 10 µM, stronger effect = higher value, 100% means same as DMSO wells.
A short description of assay [3]: modulators of CIT2-GFP expression in yeast, primary screen, S. cerevisiae, GFP fusion, multiplex flow cytometry (AID 1870;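 active means percent response above a set limit, the screen-wide mean plus 3 SD, cut at about 130% in these data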;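 further: barcoded CIT2-GFP strain pooled with four other GFP strains with rapamycin as positive control; median GFP fluorescence per well over plate mean of DMSO wells so 100% = DMSO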). The settings on record: 3 h, at 10 µM, stronger effect = higher value.
Assay [4] in a line: modulators of LAP4-GFP expression in yeast, primary screen, S. cerevisiae, multiplex flow cytometry (AID 1873;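 active means GFP signal, as percent of the solvent control, above the screen mean plus 3 SD, about 149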). The settings on record: 3 h, at 10 µM, stronger effect = higher value.
A short description of assay [5]: modulators of AGP1-GFP expression in yeast TOR pathway, primary screen, cell-based, multiplex flow cytometry, S. cerevisiae (AID 1887;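 active means GFP signal above the screen-wide mean plus 3 SD, that is over about 124.5% of the solvent control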;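 further: AGP1-GFP fusion strain of S. cerevisiae within a five-strain barcoded multiplex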). The settings on record: 3 h, at 10 µM, stronger effect = higher value.
Assay [6] in a line: inhibitors of CD8+ T cell-vesicle binding, pilot screen, LFA-1/ICAM-1 modulator project, MLPCN validation set, flow cytometry (AID 2523;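 active means response below a set limit, under 55% cells CD8-positive and vesicle-bound, and CD8 cells' 90th-percentile brightness under 279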;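 on vesicle binding response: mean PE anti-B7-1 fluorescence of CD8+ cells relative to row control; 100% = QL9-loaded vesicles with DMSO vehicle in the same plate row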). The settings on record: 2C mouse CD8+ T cells, at 7 µM, stronger effect = lower value; double positive events: measured here: CD8+/vesicle+ event percentage.
Assay [7] deals with Integrin beta-1 (Homo sapiens) + Integrin alpha-4 (Homo sapiens) (UniProt P13612+P05556). The assay can be described thus: inhibition of HUTS-21 binding to VLA-4, pilot screen, VLA-4 allosteric modulator project, U937 cells, HUTS-21 mAb, flow cytometry, validation set (AID 2674;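 active means inhibition above 50%, about 3 SD of the validation set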;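 further: antibody binding induced by the VLA-4 ligand LDV present at three times its Kd; 0% = LDV ligand with antibody and no compound and 100% = antibody without LDV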). The settings on record: HUTS-21 LIBS mAb binding, at 6.7 µM, stronger effect = higher value, binding induced by LDV ligand.
Integrin beta-1 (Homo sapiens) + Integrin alpha-4 (Homo sapiens), sequence (P05556 whole entry, looked up): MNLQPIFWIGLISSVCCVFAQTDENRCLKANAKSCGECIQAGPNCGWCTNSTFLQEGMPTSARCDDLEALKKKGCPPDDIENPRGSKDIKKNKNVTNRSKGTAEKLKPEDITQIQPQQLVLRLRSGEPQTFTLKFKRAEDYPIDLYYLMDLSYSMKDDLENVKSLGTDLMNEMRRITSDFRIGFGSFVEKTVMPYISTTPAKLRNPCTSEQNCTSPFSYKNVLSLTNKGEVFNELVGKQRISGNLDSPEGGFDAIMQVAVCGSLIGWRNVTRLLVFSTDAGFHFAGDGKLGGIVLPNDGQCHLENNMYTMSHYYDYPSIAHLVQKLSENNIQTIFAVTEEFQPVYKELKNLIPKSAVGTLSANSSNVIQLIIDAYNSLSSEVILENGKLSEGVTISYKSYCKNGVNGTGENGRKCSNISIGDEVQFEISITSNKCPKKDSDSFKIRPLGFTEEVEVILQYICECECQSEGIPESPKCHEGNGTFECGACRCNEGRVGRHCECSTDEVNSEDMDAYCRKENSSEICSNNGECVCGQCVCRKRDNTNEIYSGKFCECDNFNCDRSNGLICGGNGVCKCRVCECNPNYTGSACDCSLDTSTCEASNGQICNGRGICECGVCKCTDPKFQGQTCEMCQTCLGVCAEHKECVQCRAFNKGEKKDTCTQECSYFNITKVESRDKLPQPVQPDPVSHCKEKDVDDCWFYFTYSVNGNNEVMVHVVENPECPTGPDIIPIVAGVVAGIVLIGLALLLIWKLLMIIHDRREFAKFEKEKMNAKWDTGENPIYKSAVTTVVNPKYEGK
Integrin beta-1 (Homo sapiens) + Integrin alpha-4 (Homo sapiens), sequence (P13612 whole entry, looked up): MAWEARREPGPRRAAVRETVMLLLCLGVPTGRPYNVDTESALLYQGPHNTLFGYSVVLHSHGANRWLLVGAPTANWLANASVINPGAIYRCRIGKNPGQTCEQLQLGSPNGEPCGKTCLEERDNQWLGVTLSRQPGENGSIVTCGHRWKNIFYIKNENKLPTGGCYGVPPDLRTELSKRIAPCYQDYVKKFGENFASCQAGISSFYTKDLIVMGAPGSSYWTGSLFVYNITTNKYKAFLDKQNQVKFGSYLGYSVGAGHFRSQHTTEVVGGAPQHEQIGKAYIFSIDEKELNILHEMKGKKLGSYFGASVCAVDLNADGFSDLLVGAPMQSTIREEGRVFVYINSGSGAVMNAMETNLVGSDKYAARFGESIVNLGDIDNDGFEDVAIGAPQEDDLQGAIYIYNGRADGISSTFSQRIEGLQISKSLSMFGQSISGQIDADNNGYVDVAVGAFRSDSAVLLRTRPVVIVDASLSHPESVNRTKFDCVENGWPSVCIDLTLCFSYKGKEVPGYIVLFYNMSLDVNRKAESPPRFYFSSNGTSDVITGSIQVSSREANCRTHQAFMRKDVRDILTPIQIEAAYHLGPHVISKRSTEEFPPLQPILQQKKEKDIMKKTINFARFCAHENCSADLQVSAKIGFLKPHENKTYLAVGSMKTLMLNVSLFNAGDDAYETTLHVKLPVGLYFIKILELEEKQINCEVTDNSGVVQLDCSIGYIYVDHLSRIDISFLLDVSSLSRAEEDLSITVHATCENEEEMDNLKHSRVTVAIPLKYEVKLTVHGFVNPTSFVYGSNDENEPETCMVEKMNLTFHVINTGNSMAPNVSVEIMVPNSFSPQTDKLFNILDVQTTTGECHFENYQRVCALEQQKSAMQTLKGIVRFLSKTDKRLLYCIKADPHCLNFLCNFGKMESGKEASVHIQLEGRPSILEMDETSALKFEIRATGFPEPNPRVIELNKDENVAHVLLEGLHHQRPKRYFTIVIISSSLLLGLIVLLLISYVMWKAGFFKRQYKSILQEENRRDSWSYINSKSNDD

Assay [8] is described as follows: superoxide lowering in aged yeast cells, pilot screen, validation compound set (AID 2706;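 active means superoxide response below 65% of plate, a cut near 3 SD across the whole screen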;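 further: yeast exposed to compound for one week at 30 degrees C before staining; 100% = mean of all compound wells on the same plate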). The settings on record: S. cerevisiae aging, superoxide DHE fluorescence; at 10 µM, stronger effect = lower value.
The target in assay [9] is Beta-adrenergic receptor kinase 1 (Homo sapiens) (UniProt P25098). The assay can be described thus: GRK2 binders displacing RNA aptamer, biochemical, validation, human GRK2, bead flow cytometry (AID 488806;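 active means aptamer binding inhibition above 30%, about 3 SD of noise from non-fluorescent compounds; inactive means inhibition at or below 30%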). The settings on record: bead-bound GRK2, FAM-aptamer displacement, at 10 µM, stronger effect = higher value.
Beta-adrenergic receptor kinase 1 (Homo sapiens), sequence (P25098 whole entry, looked up): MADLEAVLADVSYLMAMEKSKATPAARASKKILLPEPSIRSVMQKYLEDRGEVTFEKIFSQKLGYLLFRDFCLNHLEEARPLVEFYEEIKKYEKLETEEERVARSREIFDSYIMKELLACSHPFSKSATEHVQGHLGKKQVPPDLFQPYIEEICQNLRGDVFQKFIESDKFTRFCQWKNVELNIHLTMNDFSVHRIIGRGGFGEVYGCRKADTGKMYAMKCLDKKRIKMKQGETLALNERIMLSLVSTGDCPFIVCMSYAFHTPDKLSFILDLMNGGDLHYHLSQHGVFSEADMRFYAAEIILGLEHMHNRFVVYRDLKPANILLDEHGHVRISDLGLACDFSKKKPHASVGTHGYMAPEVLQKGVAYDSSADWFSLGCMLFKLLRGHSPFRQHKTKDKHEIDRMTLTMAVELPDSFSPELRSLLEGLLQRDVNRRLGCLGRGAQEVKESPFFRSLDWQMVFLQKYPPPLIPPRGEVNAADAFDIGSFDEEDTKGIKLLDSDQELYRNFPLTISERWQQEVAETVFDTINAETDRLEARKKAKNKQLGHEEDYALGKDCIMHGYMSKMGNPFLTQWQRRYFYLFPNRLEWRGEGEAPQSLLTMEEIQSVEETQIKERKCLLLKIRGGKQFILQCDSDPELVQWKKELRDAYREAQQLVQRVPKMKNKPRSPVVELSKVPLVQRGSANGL
Assay [10] has as its target AP-2 complex subunit beta (Homo sapiens) (UniProt P63010). Kind of assay: inhibitors of arrestin peptide binding to AP2, pilot screen, biochemical, validation set, GST-AP2 beads, flow cytometry (AID 504541;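 active means inhibition above 54%, about 3 SD of non-fluorescent compounds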;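 further: AP2 carries R879A mutation and is captured from E. coli lysate; bead-bound FITC arrestin peptide fluorescence measuring arrestin peptide binding to AP2; 0% = DMSO wells and 100% = excess unlabeled arrestin peptide control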). The settings on record: FITC arrestin peptide, at 10 µM, stronger effect = higher value, AP2 beta2 appendage fragment, R879A mutant.
Assay [11] can be described thus: yeast V-ATPase proton transport modulators, S. cerevisiae, pHLuorin, HTS validation (AID 504600).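 Further: plate controls were DMSO for no effect and reference compound for full effect.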 The settings on record: S. cerevisiae pHLuorin cytosolic pH, at 10 µM, stronger effect = higher value.
Assay [12] relates to anti-desmoglein-3 scFv antibody binding to human DSG3. Kind of assay: inhibitors of anti-DSG3 scFv binding to DSG3, pilot screen, biochemical, validation compound set, bead-based, flow cytometry (AID 588368;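 active means binding below the plate cutoff, the plate median minus 3 SD, with a reading above zero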;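 further: signal is the median channel fluorescence of bead-bound GFP antibody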). The settings on record: Protein G beads, DSG3-Fc, scFv-GFP binding, at 10 µM, stronger effect = lower value.
Assay [13] can be described thus: inhibitors of fungal efflux pumps CDR1, CDR2, MDR1, pilot screen, validation compound set, multiplex, phenotypic (AID 588506;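 active means efflux inhibition above 0.42, the validation set average plus 4 SD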;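 further: Nile Red retained in cells so higher fluorescence means more efflux inhibition; 0 = negative control wells and 1 = enniatin B 25 µM full block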). The settings on record: S. cerevisiae pump-expressing triplex, Nile Red efflux flow cytometry; at 10 µM; stronger effect = higher value; the pumps come from Candida albicans.
For assay [14], the target named is ATP-binding cassette sub-family B member 6 (Homo sapiens) (UniProt Q9NP58). The assay can be described thus: ABCB6 transporter inhibitors, pilot screen, K562-ABCB6 cells, flow cytometry, validation set (AID 588550;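 active means inhibition above the screen-wide mean plus 3 SD, about 51%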;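 further: 0% = DMSO wells and 100% = benzethonium chloride 70 µM positive control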). The settings on record: K562-ABCB6 porphyrin accumulation, 1 h, at 10 µM, stronger effect = higher value.
ATP-binding cassette sub-family B member 6 (Homo sapiens), sequence (Q9NP58 whole entry, looked up): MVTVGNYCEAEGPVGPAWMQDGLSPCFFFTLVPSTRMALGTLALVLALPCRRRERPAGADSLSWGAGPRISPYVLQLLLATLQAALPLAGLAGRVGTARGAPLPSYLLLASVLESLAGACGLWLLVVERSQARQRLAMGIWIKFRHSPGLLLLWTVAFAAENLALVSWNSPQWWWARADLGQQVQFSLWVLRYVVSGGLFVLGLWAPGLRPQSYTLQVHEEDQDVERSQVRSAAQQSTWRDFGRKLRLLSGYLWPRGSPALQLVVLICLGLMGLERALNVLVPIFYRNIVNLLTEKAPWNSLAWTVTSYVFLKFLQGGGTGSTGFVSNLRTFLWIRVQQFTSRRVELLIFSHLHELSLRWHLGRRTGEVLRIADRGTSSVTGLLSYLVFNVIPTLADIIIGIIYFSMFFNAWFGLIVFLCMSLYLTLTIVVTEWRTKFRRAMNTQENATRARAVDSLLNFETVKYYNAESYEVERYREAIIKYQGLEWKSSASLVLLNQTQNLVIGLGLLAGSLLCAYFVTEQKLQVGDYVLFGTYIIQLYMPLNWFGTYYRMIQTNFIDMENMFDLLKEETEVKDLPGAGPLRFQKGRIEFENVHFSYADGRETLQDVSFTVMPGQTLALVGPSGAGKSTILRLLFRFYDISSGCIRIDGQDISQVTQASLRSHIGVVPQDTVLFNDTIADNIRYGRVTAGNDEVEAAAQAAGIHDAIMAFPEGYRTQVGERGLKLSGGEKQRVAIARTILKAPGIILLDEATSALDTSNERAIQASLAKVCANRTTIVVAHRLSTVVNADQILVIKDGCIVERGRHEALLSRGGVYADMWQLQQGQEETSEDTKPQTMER
The nature of assay [15]: promoters of myeloid differentiation in arrested cells, primary screen, cell-based, GFP/MAC1 double positive, flow cytometry, validation set (AID 588685;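 active means differentiation response of at least 50%, scaled between solvent and reference control, from cells with both markers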;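 further: compound exposure lasts four days before antibody staining and flow analysis; 0% = DMSO wells and 100% = 5 µM fulvestrant positive control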). The settings on record: ER-HoxA9 marrow cells, stronger effect = higher value, normalized: vehicle 0, fulvestrant 100.

AP-2 complex subunit beta (Homo sapiens), sequence (P63010 whole entry, looked up, the tested form may be a part, one chain of several): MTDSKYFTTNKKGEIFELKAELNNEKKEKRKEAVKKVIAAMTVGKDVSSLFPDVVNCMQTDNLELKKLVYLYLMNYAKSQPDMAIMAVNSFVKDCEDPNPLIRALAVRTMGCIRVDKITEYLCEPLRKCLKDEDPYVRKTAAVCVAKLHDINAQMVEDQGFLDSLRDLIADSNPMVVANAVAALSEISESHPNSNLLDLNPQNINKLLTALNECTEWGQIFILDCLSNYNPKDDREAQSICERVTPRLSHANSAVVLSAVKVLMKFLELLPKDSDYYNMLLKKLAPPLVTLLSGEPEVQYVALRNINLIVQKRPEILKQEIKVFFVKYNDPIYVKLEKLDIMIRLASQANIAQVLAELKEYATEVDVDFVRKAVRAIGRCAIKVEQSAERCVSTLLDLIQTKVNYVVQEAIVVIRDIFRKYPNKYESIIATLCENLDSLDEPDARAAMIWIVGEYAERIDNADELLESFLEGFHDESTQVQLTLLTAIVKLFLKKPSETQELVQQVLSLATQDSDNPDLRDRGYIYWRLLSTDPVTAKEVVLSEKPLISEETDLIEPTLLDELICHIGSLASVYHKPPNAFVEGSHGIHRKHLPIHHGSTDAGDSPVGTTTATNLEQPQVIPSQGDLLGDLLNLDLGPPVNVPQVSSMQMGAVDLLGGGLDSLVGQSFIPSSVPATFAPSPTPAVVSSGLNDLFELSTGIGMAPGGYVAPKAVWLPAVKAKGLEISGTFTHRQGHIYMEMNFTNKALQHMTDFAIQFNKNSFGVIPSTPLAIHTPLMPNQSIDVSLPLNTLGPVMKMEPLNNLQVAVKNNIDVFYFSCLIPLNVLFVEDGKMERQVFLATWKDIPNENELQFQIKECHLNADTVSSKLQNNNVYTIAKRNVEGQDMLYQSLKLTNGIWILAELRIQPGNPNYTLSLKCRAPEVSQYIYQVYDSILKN

By inhibition is commonly meant the relative decrease from the control value, in per cent. Regarding `C/C=C/Cn1c(SC)nc2c1c(=O)[nH]c(=O)n2C`, in assay [1], the percent of DMSO control GFP is 102% (inactive). Besides, the GFP response vs DMSO is 101% (inactive) in assay [2] and 93.3% (inactive) in assay [4]. The percent response of DMSO control in assay [3] is 95.9% (inactive). The GFP response, % of DMSO in assay [5] is 93.4% (inactive). This molecule had a double positive events in assay [6] of 59%. In assay [6], the vesicle binding response is 124% (inactive). Besides, the inhibition was 3.49% (inactive) in assay [7], 34.4% (inactive) in assay [10] and 0% (inactive) in [14]. The superoxide response (% of plate) in [8] is 97.4% (inactive). Besides, the aptamer binding inhibition in assay [9] is 0% (inactive). Moreover, in [11], the response is 1.09% (inactive). Also, the binding (% of control) in assay [12] is 103% (inactive). In addition, in assay [13], the efflux inhibition (fraction of control) is 0.78 (active). The differentiation response in assay [15] was -14.7% (inactive).
With `C=CCc1cccc2cc(C(=O)Nc3ccc(CC(=O)O)cc3)c(=O)oc12`, the percent of DMSO control GFP in assay [1] is 98.6% (inactive). The GFP response vs DMSO in [2] was 106% (inactive); in assay [4], 100% (inactive). Also, the percent response of DMSO control in assay [3] was 94.9% (inactive). Also, the GFP response, % of DMSO in assay [5] was 97.8% (inactive). Further, in assay [6], the double positive events came out at 63.1%. The vesicle binding response in [6] was 207% (inactive). Further, the inhibition in assay [7] is -2.11% (inactive); in [10], 28.6% (inactive); in assay [14], 5% (inactive). In addition, in assay [8], the superoxide response (% of plate) was 141% (inactive). In assay [9], the aptamer binding inhibition was 2% (inactive). In addition, the response in [11] is -3.63% (inactive). Also, the binding (% of control) in assay [12] is 100% (inactive). Also, the efflux inhibition (fraction of control) in [13] was 0.1 (inactive). In addition, in assay [15], the differentiation response was 7.87% (inactive).
Take `CC(O)Cn1cnc2c1c(=O)n(C)c(=O)n2C` (centres undefined): in [1], the percent of DMSO control GFP was 95.1% (inactive). Further, the GFP response vs DMSO is 93.8% (inactive) in [2] and 94.3% (inactive) in assay [4]. For the same molecule, the percent response of DMSO control in assay [3] is 111% (inactive). Besides, the GFP response, % of DMSO in [5] was 98.7% (inactive). In assay [6], the double positive events amounted to 50%. The vesicle binding response in assay [6] is 150% (inactive). In addition, the inhibition in assay [7] is 4.42% (inactive); in assay [10], -14.4% (inactive); in assay [14] it was 4% (inactive). For the same molecule, in assay [8], the superoxide response (% of plate) is 105% (inactive). Besides, the aptamer binding inhibition in [9] was 0% (inactive). Also, the response in assay [11] was 0.41% (inactive). In addition, the binding (% of control) in assay [12] is 101% (inactive). For the same molecule, the efflux inhibition (fraction of control) in assay [13] is -0.24 (inactive). In assay [15], the differentiation response was -14.7% (inactive).
Regarding `CCOC(=O)c1ccc(N2C(=O)C(CC(N)=O)N(CCc3ccc(OC)c(OC)c3)C2=S)cc1` (centres undefined), the percent of DMSO control GFP in assay [1] was 96.9% (inactive). Besides, the results for the GFP response vs DMSO in [2] and in assay [4] were 105% (inactive) and 96.4% (inactive), respectively. For the same molecule, in assay [3], the percent response of DMSO control was 94.9% (inactive). For the same molecule, in [5], the GFP response, % of DMSO was 88.8% (inactive). Further, in assay [6], the double positive events came to 46.3%. Besides, the vesicle binding response in [6] was 153% (inactive). The inhibition was -10.5% (inactive) in [7], 18.9% (inactive) in assay [10] and 21% (inactive) in assay [14]. The superoxide response (% of plate) in assay [8] was 107% (inactive). Besides, the aptamer binding inhibition in [9] was 2% (inactive). Further, the response in assay [11] was 1.03% (inactive). In addition, the binding (% of control) in assay [12] is 97.2% (inactive). In [13], the efflux inhibition (fraction of control) was 0.75 (active). Moreover, the differentiation response in [15] is -21.2% (inactive).

The values above are taken from PubChem BioAssay.
